Assay results reported in the supplement of paper PMC3334620.
Whole data set: some 33,000 sequences, median “E-score (-0.5 to 0.5)” near -0.056, cut for the highest 2% near 0.38. Many of the other results were omitted from the sample, so the highest values are more common in it than they were.

biological target: Stb4 (UniProt P50104); experiment: PBM E-score (8-mer binding enrichment) (E-score (-0.5 to 0.5)); higher = stronger / more preferred TF binding; conditions: protein concentration: 200 nM; construct: GST-DNA-binding domain
Method in brief: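 Masliner-normalised scans of fluorescent anti-GST signal were the basis for scoring. That signal came from GST-tagged yeast transcription factors applied at about 100-200 nM to double-stranded universal all-10-mer Agilent arrays on fresh or once-stripped slides. Each ungapped eight-base word, pooled with its reverse complement, received an E-score from the Universal PBM Analysis Suite.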

Chain of UniProt P50104 (P50104 whole entry, the tested form may be a part): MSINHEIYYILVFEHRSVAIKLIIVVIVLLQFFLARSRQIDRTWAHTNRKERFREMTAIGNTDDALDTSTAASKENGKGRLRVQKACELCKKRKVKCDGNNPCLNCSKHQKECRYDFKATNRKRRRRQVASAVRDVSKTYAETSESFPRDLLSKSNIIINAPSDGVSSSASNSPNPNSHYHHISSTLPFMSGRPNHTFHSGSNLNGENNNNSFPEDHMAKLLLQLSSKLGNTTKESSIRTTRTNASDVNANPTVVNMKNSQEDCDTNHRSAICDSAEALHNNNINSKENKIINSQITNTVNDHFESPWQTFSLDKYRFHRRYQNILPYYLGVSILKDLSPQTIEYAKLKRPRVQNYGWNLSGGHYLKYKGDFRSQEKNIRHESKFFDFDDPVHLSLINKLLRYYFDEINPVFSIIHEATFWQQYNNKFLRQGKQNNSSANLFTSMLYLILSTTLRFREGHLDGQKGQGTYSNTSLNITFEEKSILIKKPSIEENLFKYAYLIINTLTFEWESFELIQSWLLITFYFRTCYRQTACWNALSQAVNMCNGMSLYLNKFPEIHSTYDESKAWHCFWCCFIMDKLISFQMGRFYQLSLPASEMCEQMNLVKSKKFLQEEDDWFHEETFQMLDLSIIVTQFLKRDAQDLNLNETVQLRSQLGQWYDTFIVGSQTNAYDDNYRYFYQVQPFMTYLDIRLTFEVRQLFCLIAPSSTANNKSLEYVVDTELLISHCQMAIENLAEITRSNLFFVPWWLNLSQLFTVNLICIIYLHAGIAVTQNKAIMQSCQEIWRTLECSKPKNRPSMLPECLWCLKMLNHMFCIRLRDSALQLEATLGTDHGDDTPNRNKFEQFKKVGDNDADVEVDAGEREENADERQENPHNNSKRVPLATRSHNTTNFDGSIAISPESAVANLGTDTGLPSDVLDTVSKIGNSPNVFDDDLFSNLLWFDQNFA

Sequence | PBM E-score
ACCGAAAC | 0.372
TATGCCAA | -0.209
ACGGGAAG | 0.232
TCAACCGA | 0.291
CCTATTCA | -0.0251
GCTCCGAC | 0.238
CCTATCCC | 0.176
CGTAGTGA | -0.114
CCGCCGAG | 0.394
CACCCTAA | -0.201
GCGGATAA | 0.403
CCTCGGAC | 0.321
TCTTCGCA | -0.0992
CATTCTCA | 0.0317
TGACCCAA | -0.235
CAAGTTTA | -0.136
ACTCCGGA | 0.411
GGTCCGAA | 0.416
GTCGGATA | 0.463
AGGAAGTC | -0.19
CATCAGGC | -0.149
GCGGGAAA | 0.306
ACCGACCA | 0.141
AATTCTTA | -0.0318
AATTCGGT | 0.278

Sequence | PBM E-score
ACGGATAC | 0.407
GCAAGTGA | -0.0836
GTCGGAGA | 0.294
ATATTCCG | 0.393
ATTTTCGA | -0.256
CATACAGA | -0.0776
AGTATCCC | -0.0361
GTCGAGAA | -0.277
ACTTCCCA | -0.158
AGTTTCGA | -0.131
GTGGTGAA | 0.0732
CTTGACGA | -0.0253
ACTCGGAA | 0.47
GATGTGGC | -0.0114
GCAGCCAA | -0.103
CTATCCAA | -0.268
GCGGAAGC | 0.336
CAGCCGGG | 0.237
AGGGTAAA | 0.0281
CACCGAGG | 0.308
ACCCGGAG | 0.373
GCCCATTA | -0.168
AGTTTCCG | 0.437
AATGAGAA | -0.0737
AATCTCGA | -0.0861

Sequence | PBM E-score
TAACCGCA | 0.154
ACGAATCA | -0.0567
CACGCCAG | -0.0642
AATCAATC | 0.055
AGCATCCA | -0.115
ACCGAATA | 0.215
ATACGGAA | 0.36
AAGCTCGG | 0.439
AGATCCGA | 0.477
CAGATCCA | 0.0283
ACCACCCT | -0.162
AGGATCGA | 0.00545
AATGCGAA | 0.0466
ATCGGCTC | 0.279
ATATCTGA | -0.0996
AGATACAC | -0.107
CCTCCCGC | 0.133
CGTTCGGC | 0.368
ACCCGAAT | 0.425
AGAAGTGC | -0.122
ATTTTCCA | -0.0573
ACGAGCCG | 0.292
ACTTCGAG | -0.0152
ACCCGACT | 0.33
CTGAGGGA | -0.284

Sequence | PBM E-score
ACCTTCCG | 0.4
CCGGAAAC | 0.394
ATGGCGTC | -0.158
CGGATGTC | 0.426
AACAAGAG | -0.186
GAGCCGGA | 0.348
ACGGGACA | 0.276
GAGTCAAC | 0.0604
CTTACCGC | 0.119
TATCGGCA | 0.326
AGCTGTGC | -0.148
CCTATTGC | -0.0913
ATCTCCGC | 0.151
AGGAAACA | -0.0661
TCGGAACA | 0.479
GCCTCGTA | -0.0917
CAATAGGG | -0.163
AGCAGCTG | -0.307
CAGTTCGC | -0.194
CTACCCGC | 0.273
CCCGAGAC | 0.412
TCCGAAAA | 0.441
CATATGAC | -0.132
ATTCTCCG | 0.264
ACGGAACA | 0.326

Sequence | PBM E-score
AAATTCCC | 0.167
CCCGAGTA | 0.383
ATTCGGGA | 0.415
CGAGAGTC | 0.0872
AACTGTGC | -0.157
CTGAGCTC | -0.172
CAGGAAGG | -0.208
ATTAACAC | 0.00046
CTCCATTA | -0.148
AAATTCCG | 0.387
GCGAGTCC | -0.0651
GGCGAACC | -0.0255
CGCTCGCA | 0.104
GTGAAGAA | -0.139
AAATTCGG | 0.389
ATCATCCC | 0.052
ACCTCGTG | -0.0555
GAGCCCAA | -0.16
ATCGAACC | 0.089
ACCTGCAC | -0.0938
CCGCCGCA | 0.0672
CCCACTCG | 0.0329
CTGCTCGC | -0.0171
CGTCGGGA | 0.383
CAGACGAA | 0.0157

Sequence | PBM E-score
GCTGCCGA | 0.378
ACAGGTGG | -0.226
GTAACCCA | -0.0452
GCAACGAC | 0.0391
ACTTTCCT | -0.22
AAGGGCAA | 0.158
ATCGGCTG | 0.328
CTCAGTGC | -0.109
CCCATAGC | -0.0731
GCTCCCCA | -0.311
ATGTGCAG | -0.166
GTCCGACA | 0.213
GGGATAGA | -0.0799
AGCTAAAA | -0.0535
CTTGCCTA | -0.286
AATTTCCC | 0.142
CACCCGAG | 0.448
CACCGAGA | 0.222
TCCGGGAA | 0.388
GAAGTGTA | -0.107
AATCTTGC | -0.0133
ACCAATGC | -0.00399
AAAGCCAG | -0.246
CTCGAGTC | -0.0623
CTCGGCTA | 0.472

Sequence | PBM E-score
CTTCGGTA | 0.383
CGCGCCTA | 0.0819
AGTATCGA | -0.072
AACTGGAA | -0.0984
CGCCGAGC | 0.39
ACTCCCGG | 0.372
ATTGGGGA | -0.245
ATATCCTC | -0.03
CACCGTCA | -0.13
CGCGGAAC | 0.395
GTAACCTA | 0.0635
CAGGAATC | -0.0371
CATCGGGA | 0.331
AGAATAAA | -0.194
AACGGATT | 0.155
TCCGAGGA | 0.453
ATCAAATG | 0.129
ACTCTATC | -0.0391
GGCCGAGA | 0.347
TCTGACCA | -0.24
CGGAACCG | 0.407
CCGGGCCG | 0.382
ATCTCCGA | 0.396
ATCCGCAT | 0.348
TACCCGTA | 0.31

Sequence | PBM E-score
GCTTCCAA | -0.147
ACGGCAAA | 0.243
ATCAACAC | -0.101
GTTCCCGA | 0.419
ACCCGTTA | 0.269
CCCGAGCG | 0.43
AATCCGAT | 0.368
TGAAACAA | -0.124
ATACCCCG | 0.205
GTCGGCAC | 0.361
CCCGAGCC | 0.438
GTACGGAA | 0.323
ATCTCGGG | 0.449
CGTGGCAC | -0.178
CTATTCCC | 0.0798
AAGGGAGC | -0.0979
ACCTCGAG | -0.0838
GTAACGGA | 0.281
CAGAGTGA | -0.0625
GGATCGAA | 0.214
TACTCGCA | -0.0584
CTTCGGCA | 0.443
TATCCCAA | 0.0571
CCCGAATA | 0.397
CCTCGCGC | -0.0639

Sequence | PBM E-score
ACCGAGAG | 0.342
AATTTCGC | 0.123
CACGCTTC | 0.0187
TCTAGAGA | -0.256
TCCTAGGA | -0.093
CCATAGCC | 0.0889
CTCCTCGA | -0.284
ATGCGAAT | 0.0493
CCGGAAGG | 0.392
AACCGACG | 0.304
CAACCCGA | 0.33
AGATCAGC | 0.0618
ATCGGAGC | 0.282
TACCCCGA | 0.342
AGTTTCCC | 0.132
CTAGCCGA | 0.455
GTGGTCCA | -0.0876
AGATCTGG | -0.188
GTATCATA | -0.0852
ACCCCATC | -0.109
CCGAGGCG | 0.398
ATTACACA | -0.13
CGGCCCGA | 0.444
ATTGGATC | -0.0271
GTTCCGGA | 0.435

Sequence | PBM E-score
GCGAAATA | 0.0947
CTTTCCGC | 0.324
CCGAGCCC | 0.444
AGACTGGC | -0.17
AGGCTCTA | -0.08
CGGAAAGA | 0.407
ATAGCTTA | -0.106
ATCTTCGA | -0.171
TTCGGCAA | 0.454
AGTTAGGA | -0.167
CGGATATC | 0.426
CTATTCAG | -0.288
GCGTTCCA | -0.104
ATGGATAA | 0.024
CCGAATAC | 0.425
CGGATCTA | 0.391
GTATAGGA | -0.287
AGTCGGAC | 0.176
ACCAAGGA | 0.00373
CCGAGGAA | 0.387
CACATCCG | 0.425
CTACAGTC | -0.214
ACGAAATC | -0.0845
ATTGGGTG | -0.0143
CAGGCACA | -0.178

Sequence | PBM E-score
ACCGAGGG | 0.27
ATGCCGAA | 0.433
CGGAAAGC | 0.386
CTGATGTC | 0.0602
CGGTCCAG | -0.0508
CACTTCCA | -0.0868
CCTAGTAG | -0.0242
GCGGAACC | 0.284
GTCAGGAC | -0.21
CGACCCGC | 0.173
ATCGGACG | 0.289
AGCCGATC | 0.313
AACCATGT | 0.0503
CCGAATAA | 0.381
ACGAGGGC | -0.0578
CCACTCTC | 0.0625
GAAGCCGC | 0.193
ACCAAGAA | -0.0301
GGGCATGA | -0.248
TGACGGAA | 0.312
CTAGGCAG | -0.169
GTCCATTA | -0.172
GATCCCGA | 0.417
CTTTCGGA | 0.432
AGTAGGGG | 0.0719

Sequence | PBM E-score
ATGACGAC | 0.0312
GGCGTCAC | -0.0997
CTACCCAA | -0.209
CGGCTAAA | 0.388
ACCCGGGC | 0.326
CGTTCCAA | -0.0817
ACGCTACC | 0.00891
GAAGTAGA | -0.0217
AGGGTGTA | -0.093
AGGATAGA | -0.107
AGTCCGGA | 0.332
AAACCCGA | 0.403
ACGACCGA | 0.0769
AATCCCGT | 0.303
GATCCGGA | 0.421
AATCAATA | -0.0212
ATATCCAA | 0.0444
CAGGTGTA | -0.327
ACTTCCTG | -0.0685
GACTCAGC | -0.191
TGGCTAAA | 0.0298
GAATCCTA | 0.00817
CCCCCGAC | 0.175
AGGATCCG | 0.395
ATATTGGA | -0.0099

Sequence | PBM E-score
AACCGAAC | 0.356
GGCGCCGA | 0.317
ACTATCCC | -0.044
CATTTCCC | 0.18
CACGAGCA | -0.18
ATGTAAAG | -0.162
ATGCCAAA | -0.302
AAAAATCG | 0.0452
AAATCGGG | 0.317
ACCCCCGA | 0.317
CGATCAAA | 0.0532
GTTTCGTA | 0.128
AACCGGAT | 0.383
GTAAGACA | -0.166
AATTCGTA | 0.0882
ACGAGGAG | -0.349
GTACCCTA | -0.206
ACCGGGAA | 0.335
AAGTCGGG | 0.306
ATAGCCGC | 0.236
CGGGGCCA | 0.22
CTGATATC | 0.136
CGGATGAA | 0.433
ACCGAGCC | 0.356
AACAACTT | -0.165

Sequence | PBM E-score
AATCCGGC | 0.241
CGAGATAG | 0.00411
CAGCCTGG | -0.203
CCATCCGC | 0.28
TAACCCGA | 0.385
TCGGATAA | 0.487
GTCGGGTA | 0.445
ACCCGATG | 0.399
AATATAAC | 0.109
AGTTCCAA | 0.012
ATAACGCA | -0.0729
GCAGGCCC | -0.0954
CGTCTTTA | -0.0915
CCGAATTA | 0.363
AACCTCGA | -0.0623
GTCTCGGA | 0.442
CTCACTTC | -0.141
CCTCTTAC | -0.274
GATTCGAC | -0.233
